From paper PMC5540273 (PLoS ONE, 2017)

Key:
Conditions in all cases: concentration: 1 μM, replicates: in singlicate; n = 1
[1] = tested on: T1, SNARK
T1 construct: gene NUAK2

[2] = tested on: SNRK
[3] = tested on: SRC
[4] = tested on: SRMS
[5] = tested on: SRPK1
[6] = tested on: SRPK2
[7] = tested on: SRPK3
[8] = tested on: STK16
[9] = tested on: STK33
[10] = tested on: STK35
[11] = tested on: STK36
[12] = tested on: STK39
[13] = tested on: SYK
[14] = tested on: SgK110
[15] = tested on: T2, TAK1
T2 construct: gene MAP3K7

[16] = tested on: TAOK1
[17] = tested on: TAOK2
[18] = tested on: TAOK3
[19] = tested on: TBK1
[20] = tested on: TEC
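Note: KINOMEscan kinase panel screen.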

| Structure (SMILES) | %Inh [1] | %Inh [2] | %Inh [3] | %Inh [4] | %Inh [5] | %Inh [6] | %Inh [7] | %Inh [8] | %Inh [9] | %Inh [10] | %Inh [11] | %Inh [12] | %Inh [13] | %Inh [14] | %Inh [15] | %Inh [16] | %Inh [17] | %Inh [18] | %Inh [19] | %Inh [20] |
| --- | --- | --- | --- | --- | --- | --- | --- | --- | --- | --- | --- | --- | --- | --- | --- | --- | --- | --- | --- | --- |
| CSc1ccc(NC2=C(c3ccc(Cl)cc3)C(=O)NC2=O)cc1 [SB-317658] | 12% | 0% | 17% | 3% | 0% | 7% | 9% | 24% | 0% | 0% | 15% | 0% | 3% | 0% | 39% | 18% | 0% | 0% | 0% | 0% |
| CC(C)(C)c1ccc(C(=O)Nc2cn3cc(-n4ccnc4)ccc3n2)cc1 | 79% | 16% | 0% | 0% | 0% | 0% | 0% | 19% | 0% | 0% | 10% | 0% | 0% | 15% | 9% | 0% | 0% | 0% | 24% | 0% |
| O=C(Nc1c(F)cccc1F)c1cc(C(=O)c2ccccc2F)c[nH]1 [GSK1326180] | 0% | 0% | 0% | 0% | 18% | 1% | 0% | 0% | 16% | 0% | 0% | 0% | 22% | 0% | 0% | 0% | 0% | 0% | 3% | 7% |
| Cc1ccc(O)cc1Nc1ccnc2ccc(C(C)(C)C)cc12 [GW856805] | 19% | 34% | 99.9% | 19% | 24% | 8% | 9% | 43% | 11% | 0% | 0% | 43% | 24% | 0% | 57% | 35% | 13% | 28% | 27% | 31% |
| O=C1NC(=O)C(c2ccccc2Cl)=C1Nc1cccc(Cl)c1 [SB-342409] | 0% | 11% | 0% | 0% | 21% | 0% | 23% | 13% | 0% | 6% | 0% | 9% | 0% | 0% | 0% | 0% | 0% | 11% | 7% | 13% |
| Cl.N#CCc1ccc(Nc2nccc(Nc3ccc(Oc4ccccc4)cc3)n2)cc1 [GW639905] | 96.6% | 2% | 37% | 82% | 18% | 0% | 0% | 79% | 0% | 65% | 0% | 10% | 5% | 6% | 0% | 0% | 7% | 0% | 6% | 75% |
| CCNC(=O)/C=C/c1n[nH]c2cc(Sc3ccccc3C(=O)NC)ccc12 | 42% | 5% | 7% | 7% | 63% | 0% | 37% | 10% | 0% | 48% | 35% | 0% | 20% | 15% | 26% | 0% | 0% | 8% | 13% | 0% |
| Nc1ncnc2scc(-c3ccc(NC(=O)Cc4cc(F)ccc4F)cc3)c12.O=C(O)C(F)(F)F [SB-731254-M] | 23% | 11% | 13% | 30% | 10% | 25% | 3% | 1% | 6% | 0% | 0% | 8% | 0% | 11% | 22% | 11% | 3% | 0% | 30% | 1% |
| CN(c1ccc(F)c(NC(=O)c2cccc(OC(C)(C)C#N)c2Cl)c1)c1ccc2nc(NC(=O)C3CC3)sc2n1 | 0% | 12% | 99% | 0% | 52% | 0% | 0% | 0% | 0% | 0% | 3% | 12% | 0% | 0% | 19% | 49% | 0% | 0% | 7% | 6% |
| Cc1cc(-c2ccnc(Nc3cccc(C#N)c3)n2)cc(C)c1O [GSK1440913] | 27% | 0% | 7% | 0% | 78% | 54% | 92.2% | 90.4% | 32% | 25% | 38% | 8% | 83% | 0% | 54% | 77% | 22% | 42% | 35% | 19% |
